Assay outcomes: PubChem, National Center for Advancing Translational Sciences (NCATS)
TDP1 cell noCPT: qHTS for Inhibitors of human tyrosyl-DNA phosphodiesterase 1 (TDP1): qHTS in cells in absence of CPT; DT40 Tdp1-/- hTDP1 cells, no CPT, ATP luminescence, 48 h; Potency, µM (series often up to 46.2 µM), without a hit: at the top dose activity change, negative = growth inhibition, actives largely listed as inhibitors; 420,000 tested, 15% active; AID 686978, 2013; note: nearly all actives have a fitted effect of over 55% in size
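Camptothecin absent (DMSO only). Human TDP1-complemented DT40 knockout cells, 400 cells/well, 37 °C for minimum 48 hr; ATP measured via CellTiter-Glo, 30 min dark incubation, luminescence.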
RORgamma inh: blocks mouse ROR gamma transcriptional activity | P51450 | Drosophila S2 Gal4-RORgamma UAS-luciferase reporter, 20 h | Potency, µM (titrated, usually from 53.6 µM), without a hit: at the highest dose activity change, negative = inhibition, most hits filed as inhibitors | 310,000 tested, 5.4% active | AID 2551; note: nearly all actives have a fitted effect of over 60% in size
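ROR gamma transcriptional activity was tracked as Gal4-UAS luciferase output in stably transfected Drosophila Schneider cells, with compound added 1 hr before 700 uM copper sulfate induction and a 20 hr ambient-temperature incubation.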
TDP1 block: TDP1 (human) enzyme inhibition | Q9NUW8 | recombinant TDP1, AlphaScreen DNA substrate cleavage | Potency, µM (top dose mostly 130 µM), inactives show at the highest dose activity change, negative = inhibition, usual class: inhibitors | 350,000 tested, 0.28% active | AID 485290; note: nearly all actives have a fitted effect of over 40% in size
Target sequence (Q9NUW8 whole entry, looked up): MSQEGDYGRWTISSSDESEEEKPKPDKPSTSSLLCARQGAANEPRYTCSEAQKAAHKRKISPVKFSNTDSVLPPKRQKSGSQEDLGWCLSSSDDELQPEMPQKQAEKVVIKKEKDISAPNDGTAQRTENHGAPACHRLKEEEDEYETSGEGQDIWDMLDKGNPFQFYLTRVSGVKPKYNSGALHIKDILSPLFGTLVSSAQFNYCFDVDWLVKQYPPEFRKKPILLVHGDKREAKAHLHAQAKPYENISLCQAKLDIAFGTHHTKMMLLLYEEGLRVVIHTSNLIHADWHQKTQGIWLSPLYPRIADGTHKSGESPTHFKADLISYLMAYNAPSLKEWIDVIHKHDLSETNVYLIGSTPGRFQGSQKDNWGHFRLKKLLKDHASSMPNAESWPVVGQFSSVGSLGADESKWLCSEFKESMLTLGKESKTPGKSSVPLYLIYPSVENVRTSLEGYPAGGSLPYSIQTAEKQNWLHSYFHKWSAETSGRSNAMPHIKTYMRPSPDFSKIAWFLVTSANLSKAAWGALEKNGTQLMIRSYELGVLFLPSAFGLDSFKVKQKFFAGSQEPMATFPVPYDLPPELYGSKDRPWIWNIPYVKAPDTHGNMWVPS
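Recombinant human Tdp1 (E. coli-expressed, 1 nM final) preincubated with compounds 15 min at room temperature, then 5'-biotin/3'-phosphotyrosine-FITC DNA substrate (15 nM final) added for 5 min. AlphaScreen beads (10 ug/ml final) added 10 min; cleavage lowers signal.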
VP16 counter: inhibits Gal4-VP16 luciferase reporter, ROR gamma counter-screen | 310,000 tested, 3.5% active | Potency, µM (top dose mostly 53.6 µM), inactives show at the highest dose activity, negative = inhibition, actives largely listed as inhibitors | Drosophila S2 Gal4-VP16 UAS-luciferase, luminescence, 20 h;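 note: Gal4-VP16 expression switched on by copper sulfate through the metallothionein promoter; nearly all actives have a fitted effect of over 50% in size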
DT40 TDP1 CPT: growth inhibition of DT40 Tdp1-/-;hTDP1 cells with camptothecin (screen for TDP1 inhibitors) | chicken DT40 Tdp1-/-;hTDP1 cells + 20 nM CPT, ATP luminescence, 48 h | Potency, µM (series often up to 46.2 µM), inactives show at the top dose activity change, negative = growth inhibition, most hits filed as inhibitors | 420,000 tested, 12% active; note: nearly all actives have a fitted effect of over 55% in size
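Chicken DT40 Tdp1-/- cells stably complemented with human TDP1 were seeded at 400 cells/well in medium containing 20 nM camptothecin, exposed to pin-transferred compounds, and grown at 37 °C for at least 48 hr. Viability was read as ATP luminescence.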
* = called active by the depositor; ? = inconclusive; · = no result given; [ ] = remark or other dose. An excerpt weighted towards active compounds, which were near 19% of everything screened. Calls come from the whole dose curve; as a rule, active = well fitted curve in the direction sought with a large enough effect; inconclusive = small, poorly fitted or top-dose-only effect, or another doubt; inactive = no such curve, though single readings can be large; an effect the other way counts as inactive or inconclusive. % is set by controls: 0 for no effect and ±100 for the full control effect; potency is the fitted concentration of half-maximal effect.

SMILES | TDP1 cell noCPT | RORgamma inh | TDP1 block | VP16 counter | DT40 TDP1 CPT
C=CCSc1nnnn1-c1ccc(OC)cc1 | -17.8% | ? | 4.0% | -7.9% | -12.1%
CCOC(=O)c1nnc(-c2ccccc2)nc1NCc1ccccc1 | -9.4% | -2.0% | -2.9% | 9.0% | -29.4%
CCN(CC)S(=O)(=O)c1ccc2c(c1)nc(CN(C)C(=O)Nc1cccc(Cl)c1)n2C | ? | · | -6.2% | · | ?
O=C1Nc2ccccc2/C1=C/c1ccccc1F | 23.1µM* | 31.9% | · | -17.7% | ?
Cc1cc(C(=O)CSc2nnc(N)s2)c(C)n1Cc1cccs1 | ? | 8.91µM* | -2.8% | 11.2µM* | ?
CCOC(=O)C1=C(C)N(c2ccc(C)cc2)C(=O)/C1=C\c1ccc(O)c(OC)c1 | 20.6µM* | ? | · | ? | 14.6µM*
OC1CCCN(C(=S)Nc2ccc(SC(F)F)cc2)C1 (centres undefined) | 0.2% | 11.7% | 5.4% | -0.8% | 0.8%
O=C(NN1C(=O)c2ccccc2NC1c1ccoc1)c1ccccc1 (centres undefined) | 3.2% | 30.3% | 0.0% | 7.2% | -3.5%
O=C(OCc1nnc(-c2ccccc2)o1)C1CCN(C(=O)c2ccc(Cl)cc2)CC1 | -17.4% | · | -18.7% | · | -0.2%
CCOc1ccc(-n2ccnc2)nn1 | 0.4% | 0.2% | 1.2% | -3.1% | 1.7%
COC(=O)c1cn(C(=O)c2cc(C)cc(C)c2)c2ccccc12 | ? | 10.8% | -5.5% | 3.4% | ?
COc1ccc(CNC(=O)CCCc2nnc3n(CCC(C)C)c(=O)c4sccc4n23)cc1 | 18.4µM* | · | 5.1% | · | 18.4µM*
COc1ccc(C2C=C(C34CC5CC(CC(C5)C3)C4)NC(=S)N2)cc1 (centres undefined) | ? | 0.794µM* | 10.3% | 1.58µM* | ?
CCOC(=O)N1CCN(C(=O)c2cc(COc3ccc(F)cc3F)on2)CC1 | ? | 44.9% | 3.1% | 14.7% | ?
Cc1ccc(S(=O)(=O)N2CCCCC2CCNC(=O)C(=O)NC2CC2)cc1 (centres undefined) | ? | · | -3.3% | · | ?
c1ccc(CCNC2=NCCCS2)cc1 | -1.7% | -16.6% | -2.1% | -0.7% | -11.5%
NC(=O)c1cccc(-c2coc3c(C(=O)NC4CCCCC4)cccc23)c1 | 8.2µM* | · | · | · | ?
CCOC(=O)C1CCCN(C(=O)c2ccc3nc(-c4cccc(OC)c4)oc3c2)C1 (centres undefined) | 2.91µM* | -6.8% | 2.7% | -11.3% | 3.26µM*
Cc1ccc(C(=O)OCC(=O)Nc2ccc(C)c(S(=O)(=O)N3CCCCC3)c2)o1 | ? | · | · | · | -28.5%
O=C(Cn1c2ccc(F)cc2c2nc3n(c(=O)c21)CCS3)NCC1CCCO1 (centres undefined) | -4.7% | -8.4% | -9.2% | 4.3% | 0.4%
Cc1ccc(-c2cn(-c3cccc(Cl)c3)c(S(=O)(=O)CC(=O)Nc3cccc(C)c3)n2)cc1 | ? | · | 5.9% | · | 16.4µM*
CCNC(=O)Nc1cc(S(=O)(=O)Nc2ccc(OC)cc2)ccc1N1CCOCC1 | 0.731µM* | · | 0.6% | · | 2.31µM*
COc1ccccc1C(=O)N(CCN(C)C)c1nc2cc(C)cc(C)c2s1 | 25.9µM* | -21.6% | 5.8% | -2.6% | ?
CCCCNc1c(CCc2ccccc2)nc2nc(C)cc(C)n12 | ? | · | · | · | 18.4µM*
CC(=O)n1cc(/C=N/NC(=O)c2ccc([N+](=O)[O-])cc2)c2ccccc21 | ? | 3.55µM* | · | ? | -26.8%
SMILES | TDP1 cell noCPT | RORgamma inh | TDP1 block | VP16 counter | DT40 TDP1 CPT
CSc1ccc(C(=O)C2CCCN(C(=O)c3cccnc3SC)C2)cc1 (centres undefined) | 16.4µM* | 37.4% | 3.0% | 5.7% | ?
CSCC[C@H](NC(=O)N1CCn2c1nc1ccccc12)C(=O)NCc1ccco1 | 3.6% | 9.4% | -4.7% | 8.7% | ?
NC(=O)C1(N2CCCCC2)CCN(C(=S)Nc2ccccc2)CC1 | 2.9% | -7.3% | 3.5% | -4.2% | -2.2%
Cc1cc(=O)oc2cc(OCC(=O)N/N=C/c3ccccc3[N+](=O)[O-])ccc12 | ? | -42.8% | 56.2µM* | ? | -1.7%
O=C(Nc1cccc(Cl)c1)C1CCCN(c2ncnc3c2nc2n3CCCCC2)C1 (centres undefined) | ? | · | 0.0% | · | 5.17µM*
O=C(O)c1cnn(-c2nc(-c3cccc([N+](=O)[O-])c3)cs2)c1C(F)(F)F | 33.6% | 25.6% | · | -1.8% | 1.0%
CC(c1ccco1)N(C(=O)c1ccc(Cl)c([N+](=O)[O-])c1)c1ccccn1 (centres undefined) | 20.6µM* | -26.5% | 10.4% | ? | 20.6µM*
COC(=O)/C(=C\c1ccc([N+](=O)[O-])o1)NC(=O)c1ccccc1 | 11.2µM* | ? | 1.1% | -0.8% | 14.1µM*
CCC(NC(=O)Nc1ncccc1C)(C(F)(F)F)C(F)(F)F | 4.6% | 6.7%[10 µM] | 2.0% | -2.8% | -3.1%
CCOc1ccc(C(=O)Nc2nnc(SCc3cc(=O)c4cc(C)ccc4[nH]3)s2)cc1 | -29.2% | · | 0.0% | · | -26.2%
O=C(N/N=C/c1cn(-c2ccccc2)nc1-c1cc2ccccc2o1)c1cccnc1 | 5.17µM* | 3.98µM* | -2.8% | 1.41µM* | 3.26µM*
Cc1cccc(NC(=O)CCN2C(=O)C3C4C=CC(C4)C3C2=O)n1 (centres undefined) | 23.1µM* | -1.6% | 9.3% | -1.2% | 16.4µM*
CCCCOc1ccc(N(CC(=O)NC(C)(C)C)C(=O)CCC(=O)Nc2nccs2)cc1 | ? | 42.9% | · | -2.8% | ?
CC(C)N(Cc1nccn1C)C(=O)c1cc(COc2ccc3ncccc3c2)on1 | 10.3µM* | -66.5% | 5.4% | ? | ?
CCN(CC)CCNC(=O)c1[nH]c2ccc(OCc3ccccc3)cc2c1C | ? | 12.6µM* | 7.0% | -16.5% | ?
CCn1nc(C)cc1C(=O)Sc1cccc(Br)c1 | 4.61µM* | ? | -3.5% | ? | 3.66µM*
Cc1onc(C(N)=O)c1C(=O)Nc1ncc(C(F)(F)F)cc1Cl | -6.8% | -1.9% | 0.0% | 14.1% | 1.2%
CNS(=O)(=O)c1ccc(Oc2ccc(S(=O)(=O)NC)cc2)cc1 | ? | -31.2% | 2.4% | ? | 14.6µM*
C=C1/C(=C\C=C2/CCC[C@]3(C)C([C@H](C)CCCC(C)(C)O)CC[C@@H]23)C[C@@H](O)C[C@@H]1O (some centres undefined) | -21.3%[4.12 µM] | · | 11.0% | · | ?
O=C(CN(Cc1ccco1)C(=O)c1ccc(N2CCCC2=O)cc1)Nc1ccccc1C(F)(F)F | ? | · | · | · | -8.7%
CC1=C(C(=O)N(C(C)C)C(C)C)CC(CC(=O)NCCCN(C)C)C(=O)N1Cc1ccc(F)cc1 (centres undefined) | 3.6% | · | · | · | 4.2%
Cc1cccc(C)c1OCc1cc(C(=O)N(Cc2nccn2C)C(C)C)no1 | 10.3µM* | -12.0% | 2.4% | -11.2% | 14.6µM*
N/C(CSc1ccccn1)=N\OCc1c(Cl)cccc1Cl | ? | -17.0% | 1.4% | -0.6% | -0.1%
Cc1cc(C)c2ccc(NN)nc2c1O | 18.4µM* | 6.31µM* | 7.0% | 10µM* | ?
